Common to all, as to experiment: DAPPL (digital affinity profiling via proximity ligation, sequencing); 10 mM Tris-HCl pH 7.5, 50 mM NaCl, 1 mM DTT, 4% glycerol, room temperature, 30 min; GST-TFs on glutathione beads, 16-mer random dsDNA library, 0.1% formaldehyde crosslink after washing; high values mean tight binding
Holding throughout (conditions): protein: recombinant; tags: N-terminal GST; dsDNA, one strand shown

The target in one test is T1, FLI1 (Homo sapiens, UniProt Q01543 1-452).
T1 sequence: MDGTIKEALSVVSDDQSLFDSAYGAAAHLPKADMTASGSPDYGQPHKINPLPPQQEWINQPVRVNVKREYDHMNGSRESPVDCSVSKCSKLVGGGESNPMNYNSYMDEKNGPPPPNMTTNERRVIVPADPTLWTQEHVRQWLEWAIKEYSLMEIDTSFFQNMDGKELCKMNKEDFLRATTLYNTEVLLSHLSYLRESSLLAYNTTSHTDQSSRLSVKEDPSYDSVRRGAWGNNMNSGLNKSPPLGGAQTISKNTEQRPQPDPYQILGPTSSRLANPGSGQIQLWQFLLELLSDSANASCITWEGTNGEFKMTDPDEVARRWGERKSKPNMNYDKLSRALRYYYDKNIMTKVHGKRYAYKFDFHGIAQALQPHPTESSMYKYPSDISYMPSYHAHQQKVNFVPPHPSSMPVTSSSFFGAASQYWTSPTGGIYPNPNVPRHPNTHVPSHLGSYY
The gist of the method: (§1)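 Binding signal is defined as a hexamer's read frequency for one factor over its frequency for the tag-only sample. To obtain reads, GST-fused human transcription factors were expressed in yeast, captured on glutathione beads, barcoded with DNA and pooled with that sample. Pools met 200 nmole of a 16-mer random double-stranded DNA library in Tris/NaCl/DTT/glycerol buffer for 30 min at room temperature before washing, 0.1% formaldehyde crosslinking, proximity ligation (BsaI/T4 ligase, 1 h, 37 °C), PCR and Illumina NextSeq500 sequencing.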

Another test deals with T2, ELK1 (Homo sapiens, UniProt P19419 1-428).
T2 sequence: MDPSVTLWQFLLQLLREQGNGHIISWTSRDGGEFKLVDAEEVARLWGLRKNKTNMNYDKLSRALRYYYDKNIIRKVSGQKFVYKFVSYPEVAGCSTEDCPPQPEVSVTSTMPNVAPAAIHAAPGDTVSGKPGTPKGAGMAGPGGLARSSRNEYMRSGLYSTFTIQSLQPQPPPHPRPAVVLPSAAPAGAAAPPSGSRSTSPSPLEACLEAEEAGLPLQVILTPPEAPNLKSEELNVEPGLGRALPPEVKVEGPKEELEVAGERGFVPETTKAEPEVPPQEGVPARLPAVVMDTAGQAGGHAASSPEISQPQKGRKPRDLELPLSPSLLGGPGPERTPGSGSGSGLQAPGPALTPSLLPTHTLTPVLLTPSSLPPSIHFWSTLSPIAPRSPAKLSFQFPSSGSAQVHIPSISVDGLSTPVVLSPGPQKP
A digest of the protocol: as §1

In a further test the target is T3, GABPA (Homo sapiens, UniProt Q06546 1-454).
T3 sequence: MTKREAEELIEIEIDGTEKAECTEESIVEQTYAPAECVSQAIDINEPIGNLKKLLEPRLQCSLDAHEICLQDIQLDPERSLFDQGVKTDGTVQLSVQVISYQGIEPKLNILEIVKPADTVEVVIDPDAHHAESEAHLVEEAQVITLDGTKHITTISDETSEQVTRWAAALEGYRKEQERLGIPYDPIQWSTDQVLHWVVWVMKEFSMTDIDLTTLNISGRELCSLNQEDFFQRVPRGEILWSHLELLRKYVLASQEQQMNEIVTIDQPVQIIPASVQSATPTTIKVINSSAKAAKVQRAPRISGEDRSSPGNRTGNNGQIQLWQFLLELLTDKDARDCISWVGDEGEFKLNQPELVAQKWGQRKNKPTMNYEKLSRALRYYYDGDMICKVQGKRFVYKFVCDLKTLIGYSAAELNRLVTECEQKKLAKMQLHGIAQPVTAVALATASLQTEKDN
The gist of the method:
as §1

For the next test, the target named is T4, ERG (Homo sapiens, UniProt P11308 1-479).
T4 sequence: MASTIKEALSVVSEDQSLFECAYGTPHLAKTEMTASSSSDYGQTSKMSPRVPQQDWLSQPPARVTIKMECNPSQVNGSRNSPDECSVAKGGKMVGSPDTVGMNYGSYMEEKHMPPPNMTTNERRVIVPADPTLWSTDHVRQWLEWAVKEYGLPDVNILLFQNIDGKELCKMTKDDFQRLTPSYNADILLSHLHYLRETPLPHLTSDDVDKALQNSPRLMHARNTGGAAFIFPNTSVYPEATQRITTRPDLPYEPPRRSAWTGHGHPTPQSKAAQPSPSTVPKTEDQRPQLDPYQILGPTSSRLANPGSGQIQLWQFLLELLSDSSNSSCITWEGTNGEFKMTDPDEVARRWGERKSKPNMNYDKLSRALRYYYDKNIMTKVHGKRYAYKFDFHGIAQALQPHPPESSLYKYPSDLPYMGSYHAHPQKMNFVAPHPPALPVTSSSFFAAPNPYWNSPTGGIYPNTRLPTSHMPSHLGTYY
A digest of the protocol:
as §1

In a further test the target is ELF1 (Homo sapiens, UniProt P32519 1-619). The gist of the method:
as §1

Another test has as its target T5, EHF (Homo sapiens, UniProt Q9NZC4 1-300).
T5 sequence: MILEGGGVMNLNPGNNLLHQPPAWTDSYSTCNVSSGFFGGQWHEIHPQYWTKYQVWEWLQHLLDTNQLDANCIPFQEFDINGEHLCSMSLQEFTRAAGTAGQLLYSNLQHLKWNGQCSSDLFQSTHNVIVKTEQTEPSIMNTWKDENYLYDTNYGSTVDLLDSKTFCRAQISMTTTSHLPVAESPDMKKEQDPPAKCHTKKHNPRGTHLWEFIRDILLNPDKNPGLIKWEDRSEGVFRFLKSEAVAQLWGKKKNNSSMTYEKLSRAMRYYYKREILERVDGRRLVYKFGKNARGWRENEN
A digest of the protocol:
as §1

The target in another test is SPI1 (Homo sapiens, UniProt P17947 1-270). The gist of the method: as §1
The target of a further test is SPIB (Homo sapiens, UniProt Q01892 1-262). A digest of the protocol: as §1
Another test has as its target T6, ELK3 (Homo sapiens, UniProt P41970 1-407).
T6 sequence: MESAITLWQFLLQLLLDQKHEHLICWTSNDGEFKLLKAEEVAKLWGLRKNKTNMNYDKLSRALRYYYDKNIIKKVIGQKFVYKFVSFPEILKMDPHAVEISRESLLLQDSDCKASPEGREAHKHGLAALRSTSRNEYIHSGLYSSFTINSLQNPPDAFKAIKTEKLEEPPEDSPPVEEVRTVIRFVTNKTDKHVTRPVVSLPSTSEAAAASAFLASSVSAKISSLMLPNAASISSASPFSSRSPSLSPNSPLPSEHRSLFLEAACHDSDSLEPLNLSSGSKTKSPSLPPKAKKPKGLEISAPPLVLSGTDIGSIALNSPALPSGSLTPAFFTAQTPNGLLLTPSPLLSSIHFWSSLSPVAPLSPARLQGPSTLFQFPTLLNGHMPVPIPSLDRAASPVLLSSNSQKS
A digest of the protocol:
as §1

We go through 7 sequences from paper PMC7862700, “An all-to-all approach to the identification of sequence-specific readers for epigenetic DNA modifications on cytosine”.

Sequence of ELF1 (P32519 whole entry): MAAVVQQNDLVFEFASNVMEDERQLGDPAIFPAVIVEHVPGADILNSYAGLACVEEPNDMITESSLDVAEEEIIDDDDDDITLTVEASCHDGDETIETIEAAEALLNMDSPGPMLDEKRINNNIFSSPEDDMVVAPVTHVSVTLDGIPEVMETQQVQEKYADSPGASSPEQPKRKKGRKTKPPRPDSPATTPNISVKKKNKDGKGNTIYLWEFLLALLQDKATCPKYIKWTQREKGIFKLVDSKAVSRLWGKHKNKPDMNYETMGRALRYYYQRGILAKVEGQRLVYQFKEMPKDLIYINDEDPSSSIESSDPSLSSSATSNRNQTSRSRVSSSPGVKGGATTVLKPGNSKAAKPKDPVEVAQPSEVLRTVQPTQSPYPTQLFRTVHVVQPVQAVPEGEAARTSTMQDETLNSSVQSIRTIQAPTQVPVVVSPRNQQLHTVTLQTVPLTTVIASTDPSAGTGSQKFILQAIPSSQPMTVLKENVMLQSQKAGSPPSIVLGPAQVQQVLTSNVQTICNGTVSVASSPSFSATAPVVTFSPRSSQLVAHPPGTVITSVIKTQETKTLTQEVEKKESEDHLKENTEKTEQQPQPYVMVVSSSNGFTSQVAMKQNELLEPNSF
Sequence of SPIB (Q01892 whole entry): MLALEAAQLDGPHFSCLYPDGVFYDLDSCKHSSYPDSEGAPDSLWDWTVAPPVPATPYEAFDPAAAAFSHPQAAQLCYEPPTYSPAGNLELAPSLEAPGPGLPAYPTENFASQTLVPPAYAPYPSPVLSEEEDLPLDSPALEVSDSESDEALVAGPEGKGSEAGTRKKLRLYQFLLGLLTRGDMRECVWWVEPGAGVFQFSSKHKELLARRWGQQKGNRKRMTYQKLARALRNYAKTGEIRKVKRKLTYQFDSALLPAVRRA

As for TGCTTT, the binding signal with FLI1 is 1.13 fold enrichment (6-mer frequency, TF over GST control); with ELK1, 1.12 fold enrichment (6-mer frequency, TF over GST control); with GABPA, 1.12 fold enrichment (6-mer frequency, TF over GST control); in the test with ERG, 1.02 fold enrichment (6-mer frequency, TF over GST control); with ELF1, 1.1 fold enrichment (6-mer frequency, TF over GST control); in the test with EHF, 1.04 fold enrichment (6-mer frequency, TF over GST control). Further, the binding signal with SPI1 was 1.14 fold enrichment (6-mer frequency, TF over GST control); in the test with SPIB it was 1.08 fold enrichment (6-mer frequency, TF over GST control); with ELK3, 1.1 fold enrichment (6-mer frequency, TF over GST control).
On to GATCCT, for which the binding signal with FLI1 is 1.28 fold enrichment (6-mer frequency, TF over GST control); in the test with ELK1 it was 1.2 fold enrichment (6-mer frequency, TF over GST control); with GABPA, 1.3 fold enrichment (6-mer frequency, TF over GST control); in the test with ERG, 1.38 fold enrichment (6-mer frequency, TF over GST control); with ELF1 it was 1.26 fold enrichment (6-mer frequency, TF over GST control); with EHF it was 1.28 fold enrichment (6-mer frequency, TF over GST control). Moreover, the binding signal in the test with SPI1 is 1.24 fold enrichment (6-mer frequency, TF over GST control); in the test with SPIB it was 1.33 fold enrichment (6-mer frequency, TF over GST control); with ELK3, 1.31 fold enrichment (6-mer frequency, TF over GST control).
In the case of TTTGAT, the binding signal in the test with FLI1 was 1.37 fold enrichment (6-mer frequency, TF over GST control); with ELK1, 1.36 fold enrichment (6-mer frequency, TF over GST control); with GABPA, 1.26 fold enrichment (6-mer frequency, TF over GST control); with ERG it was 1.3 fold enrichment (6-mer frequency, TF over GST control); with ELF1, 1.23 fold enrichment (6-mer frequency, TF over GST control); in the test with EHF, 1.25 fold enrichment (6-mer frequency, TF over GST control). Also, the binding signal was 1.22 fold enrichment (6-mer frequency, TF over GST control) in the test with SPI1; 1.31 fold enrichment (6-mer frequency, TF over GST control) with SPIB; 1.12 fold enrichment (6-mer frequency, TF over GST control) with ELK3.
As to GATGTT, the binding signal is 1.28 fold enrichment (6-mer frequency, TF over GST control) with FLI1; 1.34 fold enrichment (6-mer frequency, TF over GST control) with ELK1; 1.27 fold enrichment (6-mer frequency, TF over GST control) with GABPA; 1.28 fold enrichment (6-mer frequency, TF over GST control) with ERG; 1.25 fold enrichment (6-mer frequency, TF over GST control) with ELF1; 1.32 fold enrichment (6-mer frequency, TF over GST control) with EHF. The binding signal is 1.25 fold enrichment (6-mer frequency, TF over GST control) with SPI1; 1.2 fold enrichment (6-mer frequency, TF over GST control) in the test with SPIB; 1.22 fold enrichment (6-mer frequency, TF over GST control) with ELK3.
Regarding TTCTCG, the binding signal in the test with FLI1 was 1.51 fold enrichment (6-mer frequency, TF over GST control); in the test with ELK1, 1.43 fold enrichment (6-mer frequency, TF over GST control); with GABPA it was 1.55 fold enrichment (6-mer frequency, TF over GST control); with ERG it was 1.38 fold enrichment (6-mer frequency, TF over GST control); with ELF1, 1.36 fold enrichment (6-mer frequency, TF over GST control); with EHF, 1.34 fold enrichment (6-mer frequency, TF over GST control). In addition, the binding signal with SPI1 is 1.42 fold enrichment (6-mer frequency, TF over GST control); with SPIB, 1.46 fold enrichment (6-mer frequency, TF over GST control); with ELK3, 1.44 fold enrichment (6-mer frequency, TF over GST control).
For the sequence ACTGAT, the binding signal in the test with FLI1 was 1.22 fold enrichment (6-mer frequency, TF over GST control); with ELK1 it was 1.31 fold enrichment (6-mer frequency, TF over GST control); with GABPA, 1.27 fold enrichment (6-mer frequency, TF over GST control); with ERG it was 1.3 fold enrichment (6-mer frequency, TF over GST control); in the test with ELF1, 1.28 fold enrichment (6-mer frequency, TF over GST control); with EHF, 1.27 fold enrichment (6-mer frequency, TF over GST control). For the same sequence, the binding signal was 1.31 fold enrichment (6-mer frequency, TF over GST control) with SPI1; 1.19 fold enrichment (6-mer frequency, TF over GST control) in the test with SPIB; 1.26 fold enrichment (6-mer frequency, TF over GST control) with ELK3.
Consider TTGATA, for which the binding signal is 1.23 fold enrichment (6-mer frequency, TF over GST control) with FLI1; 1.29 fold enrichment (6-mer frequency, TF over GST control) with ELK1; 1.31 fold enrichment (6-mer frequency, TF over GST control) in the test with GABPA; 1.17 fold enrichment (6-mer frequency, TF over GST control) with ERG; 1.24 fold enrichment (6-mer frequency, TF over GST control) with ELF1; 1.14 fold enrichment (6-mer frequency, TF over GST control) with EHF. The binding signal with SPI1 is 1.14 fold enrichment (6-mer frequency, TF over GST control); with SPIB, 1.08 fold enrichment (6-mer frequency, TF over GST control); in the test with ELK3 it was 1.01 fold enrichment (6-mer frequency, TF over GST control).
